# Screens deposited in PubChem BioAssay by several laboratories.
# PP5 primary – blocks human protein phosphatase 5 activity; P53041; purified PP5c, OMFP substrate fluorescence; inhibition, % at 6.7 µM; actives 0.18% (n = 320,000); AID 1987;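 active = inhibition above the campaign's mean inhibition across all tested compounds plus 3 SD, cut at about 9.5% in these data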;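 also: 0% = DMSO only and 100% = 100 µM cantharidin control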
# Target sequence (P53041 whole entry, looked up): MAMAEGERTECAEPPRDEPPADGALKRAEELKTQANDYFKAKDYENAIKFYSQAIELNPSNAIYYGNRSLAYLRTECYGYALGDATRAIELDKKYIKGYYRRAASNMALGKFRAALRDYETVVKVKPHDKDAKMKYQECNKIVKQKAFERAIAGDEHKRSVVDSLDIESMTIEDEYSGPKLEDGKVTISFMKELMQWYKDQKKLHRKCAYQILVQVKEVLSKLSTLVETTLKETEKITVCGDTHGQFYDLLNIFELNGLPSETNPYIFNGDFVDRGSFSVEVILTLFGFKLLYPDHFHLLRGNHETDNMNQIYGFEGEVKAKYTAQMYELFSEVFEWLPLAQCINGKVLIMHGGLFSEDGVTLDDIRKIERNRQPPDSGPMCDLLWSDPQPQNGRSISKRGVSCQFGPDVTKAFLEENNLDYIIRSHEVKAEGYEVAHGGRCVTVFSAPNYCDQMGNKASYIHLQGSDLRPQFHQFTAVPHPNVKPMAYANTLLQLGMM
# Beta apoptosis – blocks beta cell apoptosis; INS-1E cytokine-induced death, ATP luminescence, 48 h; percent of positive-control rescue, neutral wells zero; protection from apoptosis, % (concentration not given with the values); actives 0.8% (n = 300,000); AID 435005;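 active = Every replicate reaches about 75%, or at least half do and their mean reaches it too, limit read from the data; inconclusive = At least half of replicates reach the limit but their mean does not; inactive = Under half of replicates reach the limit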;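 also: 0% = cytokine-treated negative control wells and 100% = positive control rescue; higher means more ATP so stronger rescue from cytokine killing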
# PP1 inh – counter-screen for PP5 inhibitors: inhibitors of human PP1-alpha; P62136; purified PP1alpha, OMFP fluorescence; inhibition, % at 6.7 µM; actives 0.9% (n = 320,000);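 active = inhibition above the mean inhibition of all tested compounds plus 3 SD, computed separately for each screening campaign, cut at about 15% in these data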
# Calb FLC – C. albicans growth modulation with fluconazole; C. albicans CaCi-2 (fluconazole-resistant clinical isolate) + fluconazole, Alamar Blue growth, 48 h; growth inhibition, % (test concentration not listed); actives 0.57% (n = 300,000); AID 1979;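 active = growth inhibition above about 58% in most replicates, limit read from the data, passing the limit was not always enough; inconclusive = exactly half the replicates above a set limit; inactive = most replicates below a set limit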;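 also: all wells also contain fluconazole at 8 µg/ml as a sub-toxic cotreatment; 0% = median of DMSO wells and 100% = median of geldanamycin control wells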
# Mdm2-MdmX inh – inhibitors of human Mdm2/MdmX interaction; actives 3% (n = 330,000); inhibition, % at 8 µM; SaOS-2 split-luciferase Mdm2/MdmX complementation, luminescence;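 active = inhibition of at least 50% at 8 µM in the primary screen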
# CSC inhib – blocks cancer stem cells; cancer stem cell-like cells viability, luminescence; inhibition, % at 7.5 µM; actives 1.1% (n = 300,000); in the data active = inhibition above about 75%; inconclusive = no clear call, values can overlap the other calls; tested in HMLE shEcad cells
# Mdm2 MdmX conf – human Mdm2/MdmX binding inhibition, confirmed. inhibition, % at 8 µM. shares compounds with Mdm2-MdmX inh. luminescent assay. actives 55% (n = 10,000); in the data active = inhibition above about 40%
# FLuc counter – inhibits full-length luciferase, flagging false Mdm2/MdmX hits; shares compounds with Mdm2-MdmX inh; SaOS-2 full-length luciferase counterscreen, luminescence; inhibition, % at 8 µM; actives 77% (n = 6,200);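 active = mean inhibition at 8 µM reaching about 37%, which flags the compound as non-specific, limit read from the data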;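 also: p53-null SaOS-2 cells with luciferase driven by a doxycycline-inducible promoter; compound on cells about two nights before reading with doxycycline added after day one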
# * = called active by the depositor; ? = inconclusive; nt = no result given. Only some compounds are listed: those with a hit (about 4.9% of all), similar ones and a draw of the others.
SMILES,PP5 primary,Beta apoptosis,PP1 inh,Calb FLC,Mdm2-MdmX inh,CSC inhib,Mdm2 MdmX conf,FLuc counter
CCOc1ccc(C(=O)/C=C/c2cc(OC)c(OC)c(OC)c2)cc1,0.6,-27.7,-4.5,-2.8,63.1*,48.4,55.5*,48.9*
C=CCN1C(=O)c2ccccc2NC1c1ccc(Br)s1 (stereo not drawn),0.4,-4.8,-0.8,-7.6,0.0,-1.0,nt,nt
Cc1nc2ccccc2c2oc(C(=O)NCCCN3CCCC(C)C3)cc12 (stereo not drawn),-0.5,14.7,-4.3,1.0,24.6,-6.9,nt,nt
CN1CCN(C(=O)c2cccc(-c3cc(O)c4ncccc4c3)c2)CC1,nt,31.7,nt,nt,26.8,-1.1,nt,nt
Cc1cccc(C2c3[nH]c4ccccc4c3CCN2C(=O)c2ccc(=O)[nH]c2)n1 (stereo not drawn),0.8,-6.5,1.3,26.9,-2.9,3.4,nt,nt
CCc1cc2c(COC(=O)CCNS(=O)(=O)c3cccc(C(F)(F)F)c3)cc(=O)oc2cc1O,2.7,2.8,3.0,nt,82.7*,30.2,-11.5,nt
CCCCS(=O)(=O)/C=C\C=C/S(=O)(=O)CCCC,3.6,85.5*,-0.2,0.5,93.7*,110.7*,98.8*,51.1*
CCN(CC(=O)Nc1ccccc1C(F)(F)F)C(=O)CSCc1ccc(C)cc1,-1.6,-7.9,0.2,1.7,15.2,-10.1,nt,nt
O=[N+]([O-])c1cc(C(F)(F)F)cc([N+](=O)[O-])c1NCCNC(=S)Nc1ccc(Cl)c(Cl)c1,2.7,nt,7.0,0.3,89.9*,107.2*,45.8*,54.6*
Cn1cc([N+](=O)[O-])c(C(=O)N2CCCCCC2)n1,-0.5,2.0,-3.2,6.1,12.9,-2.7,nt,nt
Cc1cc(C)c(NS(=O)(=O)c2ccc3c(c2)NC(=O)CC(=O)N3)c(C)c1,2.2,-2.1,0.4,0.6,-0.8,7.2,nt,nt
COc1ccc2c(c1O)C(=O)c1ccccc1C2=O,0.8,-1.6,-1.5,-0.8,-3.1,6.6,nt,nt
Cc1[nH]n(-c2ccccc2)c(=O)c1N=Nc1c(O)cc(S(=O)(=O)N(C)C)c2ccccc12,5.5,110.7*,3.7,-9.0,82.1*,-2.6,79.5*,56.6*
CCOC(=O)c1ccc(NC(=O)c2nc[nH]c2C(=O)NCCNC(=O)c2[nH]cnc2C(=O)Nc2ccc(C(=O)OCC)cc2)cc1,nt,11.4,nt,nt,100.5*,122.0*,41.0*,81.5*
Cc1cccn2c(=O)c3cc(C(=O)NC4CCCCC4)c(=N)n(Cc4ccc(F)cc4)c3nc12,-2.9,5.1,-2.6,10.3,57.7*,-7.7,17.9,nt
CCN(CC)S(=O)(=O)c1ccc(-c2nnc(SCC(=O)N3CCc4ccccc43)o2)cc1,0.0,-11.4,1.0,-4.2,74.7*,-6.0,-11.4,nt
Cc1cc(NC(=O)CCN2C(=O)C3C4CCC(C4)C3C2=O)c(C)cc1Br (stereo not drawn),-1.9,1.1,-3.7,-9.6,20.4,-5.3,nt,nt
CC1(C)Oc2ccc3ccc(=O)oc3c2/C(=C/Nc2ccc(O)cc2)C1=O,3.7,-14.8,1.2,2.2,55.4*,-1.1,24.6,nt
COc1ccc(NC(=O)c2ccc(Cl)c(S(=O)(=O)NCC3CCCO3)c2)c(OC)c1 (stereo not drawn),-1.1,2.1,0.4,-8.1,20.1,-7.4,nt,nt
COc1ccc(CCN(C)C2CCCN(S(=O)(=O)c3ccc(C)cc3)C2)cc1OC (stereo not drawn),0.8,-2.3,0.5,3.5,16.0,-4.5,nt,nt
Cc1cc(/C=C2\SC(=S)N(C)C2=O)c(C)n1-c1cccc(O)c1,0.1,-0.9,-1.9,2.1,77.6*,?,79.5*,97.8*
CC1(C)C[C@@H](O)[C@]2(C)CC[C@]3(C)C(=CCC4[C@@]5(C)CC[C@H](O)[C@](C)(CO)C5CC[C@]43C)[C@@H]2C1 (stereo partly drawn),nt,nt,nt,nt,76.8*,nt,-43.6,nt
CCCCC[C@H](O)/C=C/[C@H]1CCC(=O)[C@@H]1CCCCCCC(=O)N1CCCCC1CO (stereo partly drawn),2.8,-2.0,6.9,-2.7,60.4*,19.3,43.5*,54.2*
CCn1c(SCC(=O)Nc2cccc(NC(C)=O)c2)nc2c([nH]c3ccccc32)c1=O,3.4,nt,6.5,-3.7,78.0*,-7.9,30.6,nt
O=C(Nc1nnc(SCC(=O)N2CCCCC2)s1)c1c(F)cccc1F,0.5,-4.0,-1.2,5.3,-6.6,nt,nt,nt
COc1ccc(/C=N/NC(=O)c2cccnc2)cc1COc1ccc([N+](=O)[O-])c(C)c1,2.9,13.0,1.6,-16.6,52.4*,48.2,54.6*,47.7*
